SMN2 splice enh = SMN2 splice variant enhancement. HEK293 SMN2-luciferase splicing reporter, luminescence, 30-36 h. actives 2.8% (n = 210,000). Potency, µM (doses to about 46.1 µM), for the others: at the highest dose activity change, positive = activation, usual class: activators. AID 1458; also: % of control where 0% means no effect; nearly all actives have a fitted effect of over 55% in size
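HEK293 cells carry an SMN2 minigene-luciferase reporter in which exon 7 inclusion puts luciferase in frame. Cells were seeded at 2000 cells/well, attached for 10-12 hours, then exposed to compounds for 30-36 hours at 37C before ONE-Glo luminescence.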
ELG1 genotoxic = induces genotoxicity in HEK293T cells with luciferase-tagged ELG1; actives 1.3% (n = 330,000); AID 504466; HEK293T ELG1-luciferase reporter, luminescence, 16 h; Potency, µM (highest dose often 46 µM), without a hit: at the highest dose activity change, positive = activation, actives largely listed as activators; also: % of control where 0% means no effect; nearly all actives have a fitted effect of over 60% in size
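ELG1-luciferase HEK293T cells, 2,000/well; compound pinned in; 16 hr, 37 °C, 5% CO2; ONE-Glo, 30 min RT; luminescence on CCD imager.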
ELG1 DNA repair = inhibitors of ELG1-dependent DNA repair in HEK293T cells | actives 2.3% (n = 330,000) | HEK293T ELG1-luciferase reporter, luminescence, 16 h; DNA damage induced by 5-fluorouridine | Potency, µM (titrated, usually from 46.1 µM), without a hit: at the top dose activity change, negative = inhibition, hits mostly inhibitors; also: % is scaled to controls: 0 for no effect and ±100 for the full control effect; nearly all actives have a fitted effect of over 55% in size
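Cells (2,000 per well) received 5-fluorouridine plus test compound or DMSO and were incubated 16 hr at 37 °C, 5% CO2. Luciferase activity was read by luminescence 30 min after ONE-Glo addition; signal suppression marked inhibition of damage-induced ELG1 function.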
FLuc counter = inhibits or activates purified firefly luciferase, miR-21 counter-screen. P08659. purified FLuc, Km substrates, luminescence inhibition. Potency, µM (top dose mostly 57.5 µM), inactives show at the top dose activity change, negative = inhibition, hits mostly inhibitors. actives 6.9% (n = 360,000). AID 588342;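 also: plate controls were vehicle for no effect and reference inhibitor for full effect; nearly all actives have a fitted effect of over 55% in size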
Target sequence (P08659 whole entry, looked up): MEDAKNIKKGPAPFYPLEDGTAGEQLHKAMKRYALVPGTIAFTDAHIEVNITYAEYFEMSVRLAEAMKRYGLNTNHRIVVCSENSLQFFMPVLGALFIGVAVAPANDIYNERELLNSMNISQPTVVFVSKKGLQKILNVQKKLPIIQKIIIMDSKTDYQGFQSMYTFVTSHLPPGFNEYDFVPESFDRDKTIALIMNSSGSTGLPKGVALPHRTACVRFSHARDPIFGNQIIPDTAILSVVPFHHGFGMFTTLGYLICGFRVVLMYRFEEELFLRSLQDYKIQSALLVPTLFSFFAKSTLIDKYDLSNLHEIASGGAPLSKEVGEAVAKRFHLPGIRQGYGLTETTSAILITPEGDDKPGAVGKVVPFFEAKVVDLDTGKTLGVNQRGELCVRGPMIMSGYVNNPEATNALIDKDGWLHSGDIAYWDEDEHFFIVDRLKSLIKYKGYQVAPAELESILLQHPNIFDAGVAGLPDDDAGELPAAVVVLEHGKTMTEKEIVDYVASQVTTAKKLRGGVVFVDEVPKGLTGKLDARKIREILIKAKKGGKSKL
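Purified P. pyralis luciferase (10nM final) with 10uM D-luciferin and 10uM ATP (Km levels) in 50mM Tris acetate pH 7.5, 10mM Mg acetate, 0.01% Tween-20, 0.05% BSA; qHTS 6-point titration, ~60 µM downward; luminescence read.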
Rab9 prom act = Rab9 promoter activation; Huh7 Rab9 promoter-luciferase reporter, luminescence, 24 h; Potency, µM (highest dose often 9.22 µM), inactives show at the highest dose activation, negative = inhibition, actives largely listed as activators; actives 2.8% (n = 320,000); also: % of control where 0% means no effect; nearly all actives have a fitted effect of over 60% in size
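Using Huh7 cells stably transfected with Rab9 promoter–luciferase, compounds were incubated 24 h at 37 °C, 5% CO2; luciferase luminescence was read 10 min after reagent addition.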
NPC1 prom act = activators of NPC1 promoter; Potency, µM (series often up to 9.22 µM), for the others: at the top dose activation, actives largely listed as activators; actives 2.4% (n = 320,000); Huh7 NPC1 promoter luciferase reporter, 24 h; also: % of control where 0% means no effect; nearly all actives have a fitted effect of over 60% in size
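Huh7 cells stably carrying NPC1 promoter–luciferase, plated in Opti-MEM with 10% FBS for 2 h, were exposed to compound in DMSO for 24 h at 37 °C; luciferase reagent was added for 10 min and luminescence read.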
An asterisk follows results filed as active; ? = inconclusive; nt = not tested or not shown; [ ] = another dose, or the depositor's remark. In the library only some 9.2% were active in any assay of this set; here they are far more common. Calls follow the shape of the dose curve; as a rule, active = well fitted curve in the direction sought with a large enough effect; inconclusive = small, poorly fitted or top-dose-only effect, or another doubt; inactive = no such curve, though single readings can be large; an effect the other way counts as inactive or inconclusive. Potency is read from the fitted curve at half-maximal effect.

SMILES | SMN2 splice enh | ELG1 genotoxic | ELG1 DNA repair | FLuc counter | Rab9 prom act | NPC1 prom act
COc1ccc(Nc2nc(-c3ccc4c(c3)NC(=O)CO4)cs2)cc1 | -64% | -10% | 16µM* | ? | 18% | 9%
CC(C)CCNC(=O)C1CCC(Cn2c(=O)c3sccc3n(CC(=O)NC(C)C)c2=O)CC1 (stereo unspecified) | nt | nt | nt | -1% | nt | nt
Cc1cnc(C(=O)OCC(=O)NC(C)c2ccccc2)cn1 (stereo unspecified) | nt | 1% | 0% | nt | nt | nt
COc1cc(NC(=O)c2cc(C3CC3)nc3c2c(C)nn3-c2ccc(C)cc2)cc(OC)c1 | nt | nt | nt | -6% | nt | nt
O=C(O)CCCCNS(=O)(=O)/C=C/c1ccccc1 | 7% | 2% | -2% | -3% | 2% | -6%
COc1ccc(/C=C/C(=O)Nc2cc(S(=O)(=O)N3CCOCC3)ccc2N2CCCC2)cc1OC | 25% | 11% | 20% | -1% | -1% | -3%
COCCOC(=O)C1=C(C)NC(=S)NC1/C=C/c1ccccc1 (stereo unspecified) | -1% | 3% | 5.8µM* | -2% | 0% | 3%
CCOCCCNC(=O)c1cc2c(-c3ccc(Cl)cc3)nn(C)c2s1 | -10% | -15% | 21µM* | -2% | -18% | -13%
C/C(=C\C(=O)c1ccc(F)cc1)Nc1ccc(N2CCOCC2)cc1 | -25% | 15% | -1% | 1% | -10% | 1%
COc1ccc(-c2ccc(SCC(=O)c3cccs3)nn2)cc1 | 13µM* | ? | ? | 11µM* | 27% | 12%
O=C(CSc1nnc(-c2cccc(Cl)c2)o1)N1CCc2ccccc21 | -2% | nt | nt | 2% | nt | nt
CCC(=O)N1c2ccccc2CC1C(=O)NCc1ccc(OC(C)C)cc1 (stereo unspecified) | nt | nt | nt | -5% | nt | nt
C=C(C)C(=O)OC | 1% | nt | nt | nt | nt | nt
O=C(Nc1ccncc1)C1CCN(S(=O)(=O)c2cccs2)CC1 | -14% | -4% | -11% | -3% | 1% | -3%
N#Cc1ccc(C(=O)Nc2nnc(-c3ccco3)o2)cc1 | -29% | -1% | 16µM* | ? | 8% | 2%
CCCCOc1cccc(-c2nnc(N)s2)c1 | ? | ? | ? | ? | 9% | 3%
O=C(Nc1ccccc1)OCCOc1ccccc1 | ? | 12µM* | ? | 11µM* | 0.89µM* | 4µM*
O=C1NN(c2ccccc2)C(=O)/C1=C/c1cccs1 | 3% | 1% | ? | 19µM* | -10% | -4%
CC(=O)c1cc(NC(=O)c2ccc(C)cc2)c(=O)oc1C | nt | ? | ? | 17µM* | -2% | -2%
COc1ccc(CC(=O)Oc2cc(C)ccc2C)cc1 | nt | 0% | 3% | -5% | -2% | 0%
CN(C)C1C(=O)C(C(N)=O)=C(O)[C@@]2(O)C(=O)C3=C(O)c4c(O)ccc(Cl)c4[C@@H](O)C3C[C@@H]12 (stereo partly specified) | -16% | nt | nt | nt | nt | nt
CC1=C(C#N)C(NC(=O)c2ccc(Cl)cc2)(C(F)(F)F)C(=O)N1 (stereo unspecified) | -15% | 4% | 0% | -1% | -4% | 0%
Cc1cc(C(=O)COC(=O)C2=COCCO2)c(C)n1-c1cccc(F)c1 | nt | ? | ? | 1.9µM* | 0.56µM* | 1.4µM*
Oc1ccccc1/C=N/N1CCCCC1 | 2% | ? | ? | 24µM* | 14% | 0%
COc1ccc(CCNc2nc3c(-c4cccc(C)c4)nnn3c3ccccc23)cc1OC | 1% | nt | nt | -4% | nt | nt
SMILES | SMN2 splice enh | ELG1 genotoxic | ELG1 DNA repair | FLuc counter | Rab9 prom act | NPC1 prom act
CCc1nc2oc3ccccc3c(=O)c2cc1C(=O)OC | nt | ? | ? | 13µM* | 3.5µM* | 3.2µM*
CCC(=O)N1CCc2cc(OC)c(OC)cc2C1COc1ccc(F)cc1 (stereo unspecified) | nt | -1% | ? | -2% | -11% | 0%
CCOc1ccc(N=C2NC(=O)S/C2=C\c2ccc(N(C)C)cc2)cc1 | 11µM* | ? | ? | 12µM* | ? | 4.5µM*
CN1CCN(C(=O)c2cnn3c(C(F)(F)F)cc(-c4cccs4)nc23)CC1 | 6% | 2% | 5.8µM* | 3% | -3% | -7%
NC(=O)C1CCN(C(=O)CSc2nc3ccccc3s2)CC1 | 6% | 11% | ? | -4% | -1% | 11%
O=C(c1ccc2c(=O)n(-c3ccccc3)c(=S)[nH]c2c1)N1CCCCC1 | -69% | -5% | 3.3µM* | -1% | -24% | -26%
Cc1ccc(O)c(NC(=O)c2nc3nc(C)cc(C(F)F)n3n2)c1 | -4% | nt | nt | -2% | nt | nt
COC(=O)c1ccc(CSc2nnc(N)s2)cc1 | 7% | 30% | ? | ? | ? | ?
CCOc1ccc(S(=O)(=O)NC(C)(C)C)cc1-c1nc2c(C(C)(C)C)nn(C)c2c(=O)[nH]1 | -6% | -28% | 12µM* | -1% | 0% | -1%
COc1ccc(-n2ncc3c(=O)n(CC(=O)Nc4ccc5c(c4)OCCO5)cnc32)cc1 | nt | ? | ? | 2% | -2% | -3%
COc1ccccc1OCC(=O)Nc1ccc2c(c1)OCCO2 | nt | ? | ? | 17µM* | ? | ?
CCCn1c(C)cc(C(=O)COc2ncnc3sccc23)c1C | 11µM* | ? | ? | 8.5µM* | 2.2µM* | 2.8µM*
CC(=O)Oc1ccc(-c2ccc(C(=O)NCCc3ccc(S(N)(=O)=O)cc3)cc2)cc1 | nt | 14% | -21% | 1% | -1% | -5%
Cc1ccc(O)c(NC(=S)NC(=O)/C=C/c2ccco2)c1 | 30% | ? | ? | -1% | 26% | -7%
CCOc1ncccc1C(=O)OCC(=O)NCc1ccc(C(=O)OC)cc1 | nt | 0% | -31% | nt | nt | nt
NNC(=O)c1oc2nc(-c3ccc(Cl)cc3)cc(-c3ccccc3)c2c1N | nt | -8% | 16µM* | 0% | 1% | -10%
Cc1cc(C)cc(N=C2NC(=O)/C(=C/c3cccs3)S2)c1 | -22% | 3% | 1% | -19% | -2% | 1%
CCOc1ccccc1NC(=O)CN1C(=O)CC(c2ccc(C)c(C)c2)=Nc2ccccc21 | nt | nt | nt | 27µM* | nt | nt
Cc1ccc2c(c1)c1nc3ccccc3nc1n2C | nt | ? | ? | 6.7µM* | 3% | 2%
Cc1cccc(NC(=O)c2n[nH]c([N+](=O)[O-])c2Br)c1C | 10µM* | ? | ? | 3.8µM* | 1µM* | 0.79µM*
O=C(Nc1ccccc1Cl)c1csc(-c2cccnc2)n1 | nt | 18% | ? | 12µM* | 2.8µM* | 2.8µM*
CC(C)C(=O)Nc1cccc(NC(=S)NC(=O)c2cccs2)c1 | nt | 19% | ? | -16% | 2.8µM* | 2.8µM*
COc1ccc(CC(=O)c2ccc(O)cc2O)cc1 | -83% | ? | ? | ? | ? | ?

Source: PubChem (National Center for Advancing Translational Sciences (NCATS))
